# Reference: the supplement of paper PMC8007513
# Where a name gives a salt, the structure may show the parent alone. ± gives the standard error. In all, about 1,300 compounds went through this assay and about 130 (10%) showed an effect of 50% or more. Only a selection was taken, and strong results are over-represented in it overall.
# Test system: Trichoderma virens ATCC 9645
# Assay: growth yield (OD600) with compound + IPBC relative to untreated control; higher = less growth inhibition
# Conditions: compound concentration: 100 uM, IPBC concentration: 200 ng/ml
# How it was run: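 Growth appears as means of duplicate screens, relative to the control containing neither agent. To obtain it, OD600 was read on a BioTek EL800 at 40 h and 72 h. The cultures were 100 μl aliquots in 96-well plates at 30 °C, holding Trichoderma virens ATCC 9645 spores at 15,000 spores ml^−1 in potato dextrose broth, library compounds at 100 μM final, and, in some wells, a biocide at 200 ng ml^−1.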
compound,measurement,setting,value
CCCCC[C@H](O)/C=C/[C@H]1[C@H](O)CC(=O)[C@@H]1CCCCCCC(=O)O [Alprostadil] + CCCCNC(=O)OCC#CI [3-iodo-2-propynyl butylcarbamate (IPBC)],growth yield,40 h,108 ± 3.3%
same,growth yield,72 h,107 ± 2.8%
O=C(O)CCC(=O)c1ccc(-c2ccccc2)cc1 [Fenbufen] + CCCCNC(=O)OCC#CI [3-iodo-2-propynyl butylcarbamate (IPBC)],growth yield,40 h,71.5 ± 2.9%
same,growth yield,72 h,92.2 ± 1.8%
COc1ccc(-c2cc(=S)ss2)cc1 [Anethole-trithione] + CCCCNC(=O)OCC#CI [3-iodo-2-propynyl butylcarbamate (IPBC)],growth yield,40 h,77 ± 1.8%
same,growth yield,72 h,74.9%
C[C@]12C=CC(=O)C=C1CC[C@H]1[C@@H]3C[C@@H](O)[C@](O)(C(=O)CO)[C@@]3(C)C[C@H](O)[C@@]12F [Triamcinolone] + CCCCNC(=O)OCC#CI [3-iodo-2-propynyl butylcarbamate (IPBC)],growth yield,40 h,98.3 ± 3%
same,growth yield,72 h,97.5 ± 1.9%
C[C@]12CC[C@H](O)C[C@H]1CC[C@@H]1[C@@H]2C[C@@H](O)[C@]2(C)[C@@H](C3=CC(=O)OC3)CC[C@]12O [Digoxigenin] + CCCCNC(=O)OCC#CI [3-iodo-2-propynyl butylcarbamate (IPBC)],growth yield,40 h,86.6 ± 2.7%
same,growth yield,72 h,90.72 ± 0.32%
Nc1nc2[nH]cc(CCc3ccc(C(=O)N[C@@H](CCC(=O)O)C(=O)O)cc3)c2c(=O)[nH]1 [Pemetrexed disodium] + CCCCNC(=O)OCC#CI [3-iodo-2-propynyl butylcarbamate (IPBC)],growth yield,40 h,94.8 ± 7.2%
same,growth yield,72 h,94 ± 4%
CCN[C@H]1CN(CCCOC)S(=O)(=O)c2sc(S(N)(=O)=O)cc21 [Brinzolamide] + CCCCNC(=O)OCC#CI [3-iodo-2-propynyl butylcarbamate (IPBC)],growth yield,40 h,76.1 ± 0.79%
same,growth yield,72 h,86.31 ± 0.32%
COC(=O)[C@@H]1[C@H]2C[C@H]3c4[nH]c5ccccc5c4CCN3C[C@@H]2CC[C@@H]1O [Yohimbine hydrochloride] + CCCCNC(=O)OCC#CI [3-iodo-2-propynyl butylcarbamate (IPBC)],growth yield,40 h,82.4 ± 1.1%
same,growth yield,72 h,89.25 ± 0.73%
N=C(N)NC(=O)Cc1c(Cl)cccc1Cl [Guanfacine hydrochloride] + CCCCNC(=O)OCC#CI [3-iodo-2-propynyl butylcarbamate (IPBC)],growth yield,40 h,79.9 ± 4.3%
same,growth yield,72 h,90.7 ± 3.7%
O=C1[C@H]2CCCC[C@H]2C(=O)N1CCCCN1CCN(c2nsc3ccccc23)CC1 [Perospirone] + CCCCNC(=O)OCC#CI [3-iodo-2-propynyl butylcarbamate (IPBC)],growth yield,40 h,79.4 ± 0.95%
same,growth yield,72 h,88.41 ± 0.32%
CN(CCCN1c2ccccc2CCc2ccccc21)CC(=O)c1ccc(Cl)cc1 [Lofepramine] + CCCCNC(=O)OCC#CI [3-iodo-2-propynyl butylcarbamate (IPBC)],growth yield,40 h,78.31 ± 0.48%
same,growth yield,72 h,91.7 ± 1.3%
CN1C[C@H](C(=O)N[C@]2(C)O[C@@]3(O)[C@@H]4CCCN4C(=O)[C@H](Cc4ccccc4)N3C2=O)C[C@@H]2c3cccc4[nH]cc(c34)C[C@H]21 [Dihydroergotamine tartrate] + CCCCNC(=O)OCC#CI [3-iodo-2-propynyl butylcarbamate (IPBC)],growth yield,40 h,105 ± 5.2%
same,growth yield,72 h,107 ± 2.3%
CC(CN1c2ccccc2Sc2ccccc21)N(C)C (stereo not given) [Promethazine hydrochloride] + CCCCNC(=O)OCC#CI [3-iodo-2-propynyl butylcarbamate (IPBC)],growth yield,40 h,78.2 ± 1.9%
same,growth yield,72 h,94.3 ± 4.1%
CCSc1ccc2c(c1)N(CCCN1CCN(C)CC1)c1ccccc1S2 [Thiethylperazine dimalate] + CCCCNC(=O)OCC#CI [3-iodo-2-propynyl butylcarbamate (IPBC)],growth yield,40 h,4.45 ± 0.32%
same,growth yield,72 h,3.25 ± 0.1%
CC(C)c1nc(CN(C)C(=O)N[C@H](C(=O)N[C@@H](Cc2ccccc2)C[C@H](O)[C@H](Cc2ccccc2)NC(=O)OCc2cncs2)C(C)C)cs1 [Ritonavir] + CCCCNC(=O)OCC#CI [3-iodo-2-propynyl butylcarbamate (IPBC)],growth yield,40 h,119 ± 1.6%
same,growth yield,72 h,119 ± 1.5%
CCC[C@@H]1C[C@@H](C(=O)N[C@@H]([C@H]2O[C@H](SC)[C@H](O)[C@@H](O)[C@H]2O)[C@@H](C)O)N(C)C1 [Lincomycin hydrochloride] + CCCCNC(=O)OCC#CI [3-iodo-2-propynyl butylcarbamate (IPBC)],growth yield,40 h,85.8 ± 3.5%
same,growth yield,72 h,94.6 ± 2.3%
CC(N/C(=N\C#N)Nc1ccncc1)C(C)(C)C (stereo not given) [Pinacidil] + CCCCNC(=O)OCC#CI [3-iodo-2-propynyl butylcarbamate (IPBC)],growth yield,40 h,97.7 ± 5.9%
same,growth yield,72 h,102 ± 2.9%
Nc1cc(N2CCCCC2)nc(N)[n+]1[O-] [Minoxidil] + CCCCNC(=O)OCC#CI [3-iodo-2-propynyl butylcarbamate (IPBC)],growth yield,40 h,90.1 ± 2.1%
same,growth yield,72 h,93.5 ± 1.7%
CCN(CC)C(C)CN1c2ccccc2Sc2ccccc21 (stereo not given) [Ethopropazine hydrochloride] + CCCCNC(=O)OCC#CI [3-iodo-2-propynyl butylcarbamate (IPBC)],growth yield,40 h,72.4 ± 3.8%
same,growth yield,72 h,89.2 ± 1.6%
C[C@@H]1C[C@H]2[C@@H]3C[C@H](F)C4=CC(=O)C=C[C@]4(C)[C@@]3(F)[C@@H](O)C[C@]2(C)[C@@]1(O)C(=O)COC(=O)C(C)(C)C [Flumethasone pivalate] + CCCCNC(=O)OCC#CI [3-iodo-2-propynyl butylcarbamate (IPBC)],growth yield,40 h,90.9 ± 2.5%
same,growth yield,72 h,90.3 ± 2%
Cc1ncc([N+](=O)[O-])n1CC(C)O (stereo not given) [Secnidazole] + CCCCNC(=O)OCC#CI [3-iodo-2-propynyl butylcarbamate (IPBC)],growth yield,40 h,95.9 ± 13%
same,growth yield,72 h,94.5 ± 9.8%
CCCCc1cc2ccccc2c(OCCN(C)C)n1 [Dimethisoquin hydrochloride] + CCCCNC(=O)OCC#CI [3-iodo-2-propynyl butylcarbamate (IPBC)],growth yield,40 h,52.1 ± 0.64%
same,growth yield,72 h,82.64 ± 0.42%
CO[C@]12C[C@@H](COC(=O)c3cncc(Br)c3)CN(C)[C@@H]1Cc1cn(C)c3cccc2c13 [Nicergoline] + CCCCNC(=O)OCC#CI [3-iodo-2-propynyl butylcarbamate (IPBC)],growth yield,40 h,74.2 ± 8.4%
same,growth yield,72 h,93 ± 5.3%
COCC1=C(C(=O)OC(C)OC(=O)OC(C)C)N2C(=O)[C@@H](NC(=O)/C(=N\OC)c3csc(N)n3)[C@H]2SC1 (stereo not given in full) [Cefpodoxime proxetil] + CCCCNC(=O)OCC#CI [3-iodo-2-propynyl butylcarbamate (IPBC)],growth yield,40 h,121 ± 3.5%
same,growth yield,72 h,113.6 ± 0.94%
CN1C[C@H](CNC(=O)OCc2ccccc2)C[C@@H]2c3cccc4c3c(cn4C)C[C@H]21 [Metergoline] + CCCCNC(=O)OCC#CI [3-iodo-2-propynyl butylcarbamate (IPBC)],growth yield,40 h,45.4 ± 15%
same,growth yield,72 h,112 ± 9.5%
